In this assay the target is furin, P09958. The assay can be described thus: furin cleavage Z-score vs untreated control; higher = more cleavage, active = 3.5 or more, inactive = 1 or less, 8 variable residues between constant flanks. The procedure, abridged:
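Furin cleavage was scored on 8-mer peptides joined to a cDNA oligonucleotide and bound to magnetic beads at the N-terminus. Digestion with purified furin (1:10 enzyme:substrate, 0.01 ml, 50 mM HEPES pH 7.5, CaCl2, NaCl) lasted 7.5, 15 or 30 min. Freed DNA was tagged with adapters by PCR, sequenced and counted; the cleavage Z-score is the lowess-adjusted log count versus furin-free reactions, scaled by median absolute deviation.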

The other results are listed elsewhere or left out. No count for the full screen is at hand.

Sequence of furin, P09958 (P09958 whole entry): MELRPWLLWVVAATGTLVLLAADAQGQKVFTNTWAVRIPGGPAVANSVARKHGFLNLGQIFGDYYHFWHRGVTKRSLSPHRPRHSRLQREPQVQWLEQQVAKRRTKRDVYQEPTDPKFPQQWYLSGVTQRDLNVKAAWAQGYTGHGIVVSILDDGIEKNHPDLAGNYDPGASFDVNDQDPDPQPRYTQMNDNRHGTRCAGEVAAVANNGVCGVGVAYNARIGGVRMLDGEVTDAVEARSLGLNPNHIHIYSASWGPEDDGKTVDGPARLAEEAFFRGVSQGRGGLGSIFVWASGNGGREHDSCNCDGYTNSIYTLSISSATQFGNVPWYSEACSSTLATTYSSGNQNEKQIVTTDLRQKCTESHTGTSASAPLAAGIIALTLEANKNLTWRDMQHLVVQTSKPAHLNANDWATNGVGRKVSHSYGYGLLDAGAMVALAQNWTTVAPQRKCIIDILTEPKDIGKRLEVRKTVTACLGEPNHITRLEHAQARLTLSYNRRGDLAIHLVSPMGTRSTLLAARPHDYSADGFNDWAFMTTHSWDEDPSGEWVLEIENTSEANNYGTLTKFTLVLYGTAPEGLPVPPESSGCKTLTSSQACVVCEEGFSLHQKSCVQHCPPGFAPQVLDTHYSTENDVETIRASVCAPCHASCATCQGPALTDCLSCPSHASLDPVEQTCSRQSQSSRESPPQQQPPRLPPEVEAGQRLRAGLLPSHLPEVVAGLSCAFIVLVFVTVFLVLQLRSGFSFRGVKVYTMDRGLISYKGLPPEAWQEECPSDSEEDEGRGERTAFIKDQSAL

On to CANGSWHLNSAGNASASA [HC369], for which the “furin cleavage Z-score” value (7.5 min) was -0.0133 (inactive), the “furin cleavage Z-score” value (15 min) stood at 2.38 and the “furin cleavage Z-score” value (30 min) was 0.739 (inactive).

For the sequence CAHREVPCHRAGNASASA [HC2435], the “furin cleavage Z-score” value reads like this: (7.5 min) -0.316 (inactive); (15 min) 1.36; (30 min) 2.65.

Turning to CAVTKLPLAVAGNASASA [HC1460], the “furin cleavage Z-score” value reads like this: (7.5 min) -0.671 (inactive); (15 min) -0.455 (inactive); (30 min) 0.174 (inactive).

In the case of CARTPCSGSWAGNASASA [HC1833], the “furin cleavage Z-score” value is -0.828 (inactive) (7.5 min), -0.942 (inactive) (15 min) and -0.629 (inactive) (30 min).

Take CASGGPLLCPAGNASASA [HC743]: the “furin cleavage Z-score” value (7.5 min) was 0.483 (inactive), the “furin cleavage Z-score” value (15 min) is -0.364 (inactive) and the “furin cleavage Z-score” value (30 min) was -1.12 (inactive).

Turning to CANKFRTKRYAGNASASA [FS-695], the “furin cleavage Z-score” value is 9.46 (active) (7.5 min), 8.84 (active) (15 min) and 7.04 (active) (30 min).

For the sequence CAKYSRSYRYAGNASASA [FS-937], the “furin cleavage Z-score” value is, setting by setting: (7.5 min) -0.221 (inactive); (15 min) -0.443 (inactive); (30 min) 0.667 (inactive).

CADQERKARYAGNASASA [FS-758]: the “furin cleavage Z-score” value is, setting by setting: (7.5 min) -0.446 (inactive); (15 min) 0.477 (inactive); (30 min) 0.913 (inactive).

For CASGGRTKRYAGNASASA [FS-191], the “furin cleavage Z-score” value reads like this: (7.5 min) 8.8 (active); (15 min) 10.7 (active); (30 min) 9.18 (active).

Take CARVTAILSSAGNASASA [HC1132]: the “furin cleavage Z-score” value was 1.14 (7.5 min), 0.277 (inactive) (15 min) and -0.773 (inactive) (30 min).

On to CARRSRKVGSAGNASASA [FS-2455], for which the “furin cleavage Z-score” value is -0.487 (inactive) (7.5 min), 0.947 (inactive) (15 min) and 0.792 (inactive) (30 min).

For CARAARSRGAAGNASASA [FS-2324], the “furin cleavage Z-score” value reads like this: (7.5 min) -0.759 (inactive); (15 min) -0.113 (inactive); (30 min) -0.259 (inactive).

As for CARCPRQVSTAGNASASA [FS-3216], the “furin cleavage Z-score” value (7.5 min) was 4.16 (active), the “furin cleavage Z-score” value (15 min) is 3.66 (active) and the “furin cleavage Z-score” value (30 min) was 6.67 (active).

Take CARRVRIVSRAGNASASA [FS-1923]: the “furin cleavage Z-score” value is -0.897 (inactive) (7.5 min), 0.174 (inactive) (15 min) and 1.35 (30 min).

Regarding CADFEVVTSTAGNASASA [HC2287], the “furin cleavage Z-score” value was 0.0621 (inactive) (7.5 min), -1.1 (inactive) (15 min) and -1.43 (inactive) (30 min).

For the sequence CARRSRDVSCAGNASASA [FS-2519], the “furin cleavage Z-score” value (7.5 min) is 4.17 (active), the “furin cleavage Z-score” value (15 min) was 5.01 (active) and the “furin cleavage Z-score” value (30 min) is 5.69 (active).

In the case of CARGPRAVSTAGNASASA [FS-2334], the “furin cleavage Z-score” value is 0.54 (inactive) (7.5 min), 0.906 (inactive) (15 min) and 1.4 (30 min).

With CARRSRSSYTAGNASASA [FS-3070], the “furin cleavage Z-score” value reads like this: (7.5 min) -0.67 (inactive); (15 min) 0.865 (inactive); (30 min) 2.05.

Regarding CARAARHVVAAGNASASA [FS-1988], the “furin cleavage Z-score” value (7.5 min) was 0.916 (inactive), the “furin cleavage Z-score” value (15 min) came out at 2.53 and the “furin cleavage Z-score” value (30 min) was 4.88 (active).

Turning to CARRSRSPRTAGNASASA [FS-3069], the “furin cleavage Z-score” value (7.5 min) was 8.32 (active), the “furin cleavage Z-score” value (15 min) was 10.6 (active) and the “furin cleavage Z-score” value (30 min) was 7.67 (active).

For CARAARGTIGAGNASASA [FS-2879], the “furin cleavage Z-score” value runs as follows: (7.5 min) -0.0204 (inactive); (15 min) -0.846 (inactive); (30 min) 0.286 (inactive).

Regarding CASRSRSPRPAGNASASA [FS-1283], the “furin cleavage Z-score” value (7.5 min) was -0.34 (inactive), the “furin cleavage Z-score” value (15 min) is 0.132 (inactive) and the “furin cleavage Z-score” value (30 min) was -0.275 (inactive).

For the sequence CAEVPCHTPSAGNASASA [HC2378], the “furin cleavage Z-score” value is 0.816 (inactive) (7.5 min), 0.745 (inactive) (15 min) and 1.13 (30 min).

Regarding CAAGYSGGDIAGNASASA [HC1647], the “furin cleavage Z-score” value (7.5 min) was -1.51 (inactive), the “furin cleavage Z-score” value (15 min) was -1.76 (inactive) and the “furin cleavage Z-score” value (30 min) is -1.36 (inactive).

With CARAARVPRTAGNASASA [FS-1476], the “furin cleavage Z-score” value by setting is: (7.5 min) 7.67 (active); (15 min) 5.53 (active); (30 min) 4.3 (active).

As to CARRSRSSSRAGNASASA [FS-2600], the “furin cleavage Z-score” value is, setting by setting: (7.5 min) 0.0891 (inactive); (15 min) 0.74 (inactive); (30 min) 0.299 (inactive).

As to CARRFRVVSGAGNASASA [FS-1774], the “furin cleavage Z-score” value runs as follows: (7.5 min) 0.247 (inactive); (15 min) -0.792 (inactive); (30 min) -0.178 (inactive).

For CARRSRNVSTAGNASASA [FS-2083], the “furin cleavage Z-score” value is, setting by setting: (7.5 min) 1.86; (15 min) 4.41 (active); (30 min) 5.4 (active).

On to CARAARRAAGAGNASASA [FS-1678], for which the “furin cleavage Z-score” value (7.5 min) was -0.697 (inactive), the “furin cleavage Z-score” value (15 min) is -0.053 (inactive) and the “furin cleavage Z-score” value (30 min) is -1.33 (inactive).

For CARAARFAKTAGNASASA [FS-1885], the “furin cleavage Z-score” value by setting is: (7.5 min) -1.44 (inactive); (15 min) 0.407 (inactive); (30 min) 0.00762 (inactive).

With CARGSLLSPRAGNASASA [HC735], the “furin cleavage Z-score” value by setting is: (7.5 min) 0.168 (inactive); (15 min) -0.587 (inactive); (30 min) -0.591 (inactive).

Consider CAGSATLCSAAGNASASA [HC294], for which the “furin cleavage Z-score” value is, setting by setting: (7.5 min) -0.289 (inactive); (15 min) -0.124 (inactive); (30 min) -0.454 (inactive).

As for CARNKRTCSAAGNASASA [FS-2160], the “furin cleavage Z-score” value by setting is: (7.5 min) 2.24; (15 min) 3.57 (active); (30 min) 2.82.

Regarding CADNTTTSSEAGNASASA [HC1342], the “furin cleavage Z-score” value (7.5 min) is -1.15 (inactive), the “furin cleavage Z-score” value (15 min) is 0.112 (inactive) and the “furin cleavage Z-score” value (30 min) was -0.634 (inactive).

Take CARNKRTCSEAGNASASA [FS-2161]: the “furin cleavage Z-score” value reads like this: (7.5 min) 4.64 (active); (15 min) 4.66 (active); (30 min) 4.26 (active).

For the sequence CAEVPCHRHSAGNASASA [HC2395], the “furin cleavage Z-score” value is 0.115 (inactive) (7.5 min), 0.712 (inactive) (15 min) and 1.03 (30 min).

For CAECHSTDATAGNASASA [HC819], the “furin cleavage Z-score” value was -0.594 (inactive) (7.5 min), -1.11 (inactive) (15 min) and 0.253 (inactive) (30 min).

Consider CALFAGVDAEAGNASASA [HC349], for which the “furin cleavage Z-score” value (7.5 min) is -0.796 (inactive), the “furin cleavage Z-score” value (15 min) is -0.738 (inactive) and the “furin cleavage Z-score” value (30 min) was -0.0117 (inactive).

As for CAASAVLKRDAGNASASA [FS-751], the “furin cleavage Z-score” value runs as follows: (7.5 min) 0.168 (inactive); (15 min) -1.94 (inactive); (30 min) 1.16.

With CAIKDRNKRDAGNASASA [FS-251], the “furin cleavage Z-score” value by setting is: (7.5 min) 11.9 (active); (15 min) 10.9 (active); (30 min) 8.42 (active).

On to CAASGREGRDAGNASASA [FS-402], for which the “furin cleavage Z-score” value (7.5 min) was -0.371 (inactive), the “furin cleavage Z-score” value (15 min) was -0.657 (inactive) and the “furin cleavage Z-score” value (30 min) was -0.187 (inactive).

In the case of CAFSAREKRDAGNASASA [FS-587], the “furin cleavage Z-score” value runs as follows: (7.5 min) 10.7 (active); (15 min) 11.3 (active); (30 min) 9.1 (active).

In the case of CALGDREKRDAGNASASA [FS-548], the “furin cleavage Z-score” value is, setting by setting: (7.5 min) 4.49 (active); (15 min) 4.22 (active); (30 min) 4.54 (active).

Source of the values: the supplement of paper PMC3545927.
